PKM2 inh = blocks activity of human pyruvate kinase M2; P14618; purified PKM2, ATP generation, Kinase-Glo luminescence; Potency, µM (highest dose often 57.5 µM), most hits filed as inhibitors; 0.058% of 260,000 active; AID 1634; active means well fitted inhibition curve with a large enough effect; further: nearly all actives have a fitted effect of over 60% in size
Target sequence (P14618 whole entry, looked up): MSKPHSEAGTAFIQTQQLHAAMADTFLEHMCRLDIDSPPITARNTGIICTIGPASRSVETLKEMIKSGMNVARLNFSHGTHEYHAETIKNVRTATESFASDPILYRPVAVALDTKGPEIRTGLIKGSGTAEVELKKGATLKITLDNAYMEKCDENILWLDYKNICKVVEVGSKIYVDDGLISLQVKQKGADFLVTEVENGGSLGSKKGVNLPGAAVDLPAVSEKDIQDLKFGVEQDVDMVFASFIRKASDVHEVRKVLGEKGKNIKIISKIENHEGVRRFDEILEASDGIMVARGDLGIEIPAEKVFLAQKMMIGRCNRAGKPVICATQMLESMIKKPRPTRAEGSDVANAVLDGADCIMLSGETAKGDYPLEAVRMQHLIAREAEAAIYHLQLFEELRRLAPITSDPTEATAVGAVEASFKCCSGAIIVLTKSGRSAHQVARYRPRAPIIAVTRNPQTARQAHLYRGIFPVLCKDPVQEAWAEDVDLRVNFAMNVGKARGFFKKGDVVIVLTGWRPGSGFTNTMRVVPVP
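Coupled luciferase luminescence (Kinase-Glo) detects ATP generated from 0.1 mM ADP and 0.5 mM PEP in imidazole buffer pH 7.2 with KCl, MgCl2; 1 h at room temperature. Enzyme at intermediate activity; normalized to uninhibited and no-enzyme controls.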
Of the large screens only hits and unclear results are named; the others gave an inactive call. The sample as a whole holds a higher share of hits than the screen did.

Cc1cc2c(C(C)C)c(O)c(O)c(C=O)c2c(O)c1-c1c(C)cc2c(C(C)C)c(O)c(O)c(C=O)c2c1O	none
O=C(Nc1cccnc1)C1CCN(S(=O)(=O)c2cccs2)CC1	none
CSc1nc2ccccc2n1C(=O)Oc1ccccc1	none
CCn1ccnc1CN1CCCC(C(=O)c2cc(C)c(OC)c(C)c2)C1 (configuration not stated)	none
CCC(C)C1(CC)C(=O)NC(=O)N=C1N (configuration not stated)	none
S=P(Nn1cnnc1)(c1ccc(Br)cc1)c1ccc(Br)cc1	none
CC(=NCc1ccco1)c1c(O)n(-c2ccccc2)c(=O)[nH]c1=O	none
CN(C)C(=O)Oc1ccc(OCc2nc3ccccc3[nH]2)cc1	PKM2 inh 11.2µM
CN(C)C(=S)SSC(=S)N(C)C	PKM2 inh 14.1µM
CC(=O)Nc1ccc(N(C(=O)Cn2nnc3ccccc32)C(C(=O)NC2CCCC2)c2ccc(O)c(O)c2)cc1 (configuration not stated)	none
